From the supplement of paper PMC10849652
The full data set covers some 7,900 targets. This sample favours those with a hit. About 0.6% of all pairs of compound and target were hits.

Tests used:
Test in all cases: log2 fold change, soluble protein after heating vs DMSO (PISA); higher = thermal stabilisation; K562 cells, 10 uM, 30 min; active = over 0.2 and 3.5 SD of the protein, either way, in both replicates (recomputed)
[1] = compound: CC1=C(C=C(C=C1)NC(=O)C2=CC(=CC=C2)C(C)(C)C#N)NC3=CC4=C(C=C3)N=CN(C4=O)C
Method in brief: (§1)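 For each measurement, 10 μM compound was applied for 30 min to K562 cells at 2×10^6 cells/mL. Aliquots were heated for 3 min across 48°C-58°C, pooled, and extracted in PBS with 0.5% NP-40 at 4°C; the supernatant after 21,000xg for 90 min was soluble protein. This was quantified by TMTpro 16plex LC-MS/MS with channel sums equalised, and thermal stability was reported relative to control samples from duplicates, on a log2 fold-change scale.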

[2] = compound: CC1=C(C=C(C=C1)NC(=O)C2=CC(=CC=C2)N(C)C)NC(=O)C3=CC=C(C=C3)O
Method in brief: as §1

[3] = compound: CC1=CC=C(C=C1)SC2=C3C=C(SC3=CN=C2)C(=O)N
Method in brief: as §1

[4] = compound: CC1=NC(=CC=C1)C2=C(N=C(N2)C(C)(C)C)C3=CC4=NC=CN=C4C=C3
Method in brief: as §1

Nexturastat A = compound: CCCCN(Cc1ccc(C(=O)NO)cc1)C(=O)Nc1ccccc1 [Nexturastat A]
Method in brief: as §1

vemurafenib = compound: CCCS(=O)(=O)Nc1ccc(F)c(C(=O)c2c[nH]c3ncc(-c4ccc(Cl)cc4)cc23)c1F [vemurafenib]
Method in brief: as §1

[5] = compound: CCCS(=O)(=O)Nc1ccc(F)c(C(=O)c2c[nH]c3ncc(Cl)cc23)c1F
Method in brief: as §1

[6] = compound: CCCc1cc(C)[nH]c(=O)c1CNC(=O)c1cc(-c2ccnc(N3CCN(C)CC3)c2)cc2c1cnn2C(C)C
Method in brief: as §1

givinostat = compound: CCN(CC)Cc1ccc2cc(COC(=O)Nc3ccc(C(=O)NO)cc3)ccc2c1 [givinostat]
Method in brief: as §1

barasertib = compound: CCN(CCCOc1ccc2c(Nc3cc(CC(=O)Nc4cccc(F)c4)[nH]n3)ncnc2c1)CCOP(=O)(O)O [barasertib]
Method in brief: as §1

Measured: log2 fold change

ARFGAP2 (UniProt Q8N6H7)
UniProt Q8N6H7, sequence (Q8N6H7 whole entry, looked up): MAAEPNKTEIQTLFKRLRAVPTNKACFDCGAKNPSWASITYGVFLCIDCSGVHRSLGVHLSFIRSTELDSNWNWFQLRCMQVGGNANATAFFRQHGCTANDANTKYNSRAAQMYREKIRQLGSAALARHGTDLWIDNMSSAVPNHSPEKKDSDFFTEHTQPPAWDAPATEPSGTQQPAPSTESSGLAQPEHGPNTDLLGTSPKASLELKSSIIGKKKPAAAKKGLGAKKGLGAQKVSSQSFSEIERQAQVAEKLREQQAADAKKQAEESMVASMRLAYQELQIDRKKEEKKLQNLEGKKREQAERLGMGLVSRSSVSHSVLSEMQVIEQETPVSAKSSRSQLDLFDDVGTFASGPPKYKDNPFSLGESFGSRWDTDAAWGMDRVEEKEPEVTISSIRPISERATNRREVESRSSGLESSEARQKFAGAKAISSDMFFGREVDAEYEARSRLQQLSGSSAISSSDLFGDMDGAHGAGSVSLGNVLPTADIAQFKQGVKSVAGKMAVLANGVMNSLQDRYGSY
inactive: [1] 0.03 | [2] -0.065 | [3] -0.027 | [4] -0.04 | Nexturastat A -0.033 | vemurafenib 0.02 | [5] 0.033 | [6] 0.021 | givinostat 0.06 | barasertib 0.066

AKAP8L (UniProt Q9ULX6)
inactive: [1] -0.124 | [2] -0.007 | [3] -0.092 | [4] 0.005 | Nexturastat A 0.054 | vemurafenib 0.069 | [5] 0.067 | [6] 0.02 | givinostat 0.004 | barasertib 0.047

ARGLU1 (UniProt Q9NWB6)
UniProt Q9NWB6, sequence (Q9NWB6 whole entry, looked up): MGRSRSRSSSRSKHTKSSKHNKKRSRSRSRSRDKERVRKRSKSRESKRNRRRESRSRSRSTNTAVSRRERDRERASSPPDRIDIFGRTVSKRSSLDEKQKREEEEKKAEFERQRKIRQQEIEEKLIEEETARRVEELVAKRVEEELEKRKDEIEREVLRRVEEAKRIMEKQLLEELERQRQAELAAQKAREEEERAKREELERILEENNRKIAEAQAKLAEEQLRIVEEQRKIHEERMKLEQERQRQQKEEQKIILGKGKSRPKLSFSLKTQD
inactive: [1] 0.046 | [2] 0.055 | [3] -0.136 | [4] -0.044 | Nexturastat A 0.147 | vemurafenib 0.061 | [5] -0.045 | [6] -0.009 | givinostat 0.001 | barasertib -0.075

ABHD16A (UniProt O95870)
inactive: [1] 0.01 | [2] -0.084 | [3] -0.051 | [4] -0.057 | Nexturastat A 0.118 | vemurafenib -0.001 | [5] -0.036 | [6] 0.09 | givinostat 0.037 | barasertib 0.008

AGPAT5 (UniProt Q9NUQ2)
inactive: [1] -0.02 | [2] -0.009 | [3] 0.012 | [4] -0.068 | Nexturastat A -0.061 | vemurafenib 0.008 | [5] 0.095 | [6] -0.088 | givinostat -0.05 | barasertib 0.015

AP2M1 (UniProt Q96CW1)
UniProt Q96CW1, sequence (Q96CW1 whole entry, looked up): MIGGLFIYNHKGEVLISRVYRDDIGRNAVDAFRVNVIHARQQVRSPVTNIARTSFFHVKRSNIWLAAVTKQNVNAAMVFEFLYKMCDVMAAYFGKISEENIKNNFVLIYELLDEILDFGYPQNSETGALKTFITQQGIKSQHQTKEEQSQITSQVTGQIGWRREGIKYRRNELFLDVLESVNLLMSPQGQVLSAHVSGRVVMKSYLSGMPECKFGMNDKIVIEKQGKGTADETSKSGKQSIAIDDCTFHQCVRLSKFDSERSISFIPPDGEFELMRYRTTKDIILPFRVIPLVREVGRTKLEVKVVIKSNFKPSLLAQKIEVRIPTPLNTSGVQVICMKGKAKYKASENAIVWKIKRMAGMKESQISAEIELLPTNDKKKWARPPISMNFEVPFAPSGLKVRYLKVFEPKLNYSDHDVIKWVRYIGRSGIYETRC
inactive: [1] 0.022 | [2] -0.019 | [3] -0.023 | [4] 0.002 | Nexturastat A 0.073 | vemurafenib -0.006 | [5] 0.014 | [6] -0.049 | givinostat 0.031 | barasertib -0.074

BLVRB (UniProt P30043)
inactive: [1] 0.094 | [2] -0.023 | [3] -0.025 | [4] 0.027 | Nexturastat A -0.014 | vemurafenib 0.069 | [5] 0.063 | [6] 0.037 | givinostat 0.03 | barasertib 0.025

ACP2 (UniProt P11117)
UniProt P11117, sequence (P11117 whole entry, looked up): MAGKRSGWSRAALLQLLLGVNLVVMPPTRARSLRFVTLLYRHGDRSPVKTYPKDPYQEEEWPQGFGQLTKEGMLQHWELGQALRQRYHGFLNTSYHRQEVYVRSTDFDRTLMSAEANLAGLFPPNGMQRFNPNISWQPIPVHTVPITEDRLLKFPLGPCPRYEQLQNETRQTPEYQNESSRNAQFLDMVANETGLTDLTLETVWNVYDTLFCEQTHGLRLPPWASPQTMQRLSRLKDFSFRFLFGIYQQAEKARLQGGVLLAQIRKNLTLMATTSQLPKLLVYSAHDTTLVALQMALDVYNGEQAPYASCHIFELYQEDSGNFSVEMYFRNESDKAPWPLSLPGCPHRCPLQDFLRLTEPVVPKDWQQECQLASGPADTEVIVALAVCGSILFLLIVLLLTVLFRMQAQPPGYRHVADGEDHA
inactive: [1] -0.014 | [2] -0.013 | [3] 0.029 | [4] -0.027 | Nexturastat A -0.08 | vemurafenib 0.017 | [5] -0.023 | [6] -0.038 | givinostat 0 | barasertib 0.016

ANP32E (UniProt Q9BTT0)
inactive: [1] 0.041 | [2] -0.098 | [3] 0.091 | [4] -0.02 | Nexturastat A -0.11 | vemurafenib 0.091 | [5] 0.035 | [6] -0.001 | givinostat 0.112 | barasertib 0.076

ATP1B3 (UniProt P54709)
inactive: [1] 0 | [2] -0.015 | [3] -0.02 | [4] 0.046 | Nexturastat A -0.065 | vemurafenib 0.005 | [5] -0.036 | [6] -0.018 | givinostat -0.055 | barasertib -0.021

BCCIP (UniProt Q9P287)
inactive: [1] -0.023 | [2] -0.015 | [3] -0.009 | [4] -0.01 | Nexturastat A -0.002 | vemurafenib 0.02 | [5] 0.036 | [6] -0.004 | givinostat 0.035 | barasertib 0.033

BRAP (UniProt Q7Z569)
UniProt Q7Z569, sequence (Q7Z569 whole entry, looked up): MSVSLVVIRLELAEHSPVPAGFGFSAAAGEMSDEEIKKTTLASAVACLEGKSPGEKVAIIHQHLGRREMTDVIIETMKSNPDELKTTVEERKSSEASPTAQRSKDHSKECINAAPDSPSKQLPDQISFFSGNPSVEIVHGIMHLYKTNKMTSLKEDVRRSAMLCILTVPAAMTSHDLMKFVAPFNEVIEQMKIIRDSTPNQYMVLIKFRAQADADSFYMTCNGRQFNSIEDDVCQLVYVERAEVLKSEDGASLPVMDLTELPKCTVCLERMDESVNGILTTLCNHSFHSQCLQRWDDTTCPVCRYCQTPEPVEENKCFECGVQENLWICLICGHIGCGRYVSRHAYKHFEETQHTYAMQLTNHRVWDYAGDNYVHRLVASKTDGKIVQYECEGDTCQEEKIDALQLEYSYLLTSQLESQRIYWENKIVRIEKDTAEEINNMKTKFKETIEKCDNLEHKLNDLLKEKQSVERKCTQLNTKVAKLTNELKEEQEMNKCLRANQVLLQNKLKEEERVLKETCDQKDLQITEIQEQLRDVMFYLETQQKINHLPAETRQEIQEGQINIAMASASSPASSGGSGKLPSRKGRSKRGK
inactive: [1] 0.057 | [2] 0.075 | [3] 0.023 | [4] 0.029 | Nexturastat A -0.031 | vemurafenib 0.037 | [5] 0.151 | [6] 0.08 | givinostat -0.081 | barasertib 0.08

ACSM3 (UniProt Q53FZ2)
inactive: [1] -0.069 | [2] -0.056 | [3] 0.019 | [4] -0.029 | Nexturastat A -0.096 | vemurafenib 0.033 | [5] 0.036 | [6] 0.018 | givinostat 0.039 | barasertib 0.103

ALKBH4 (UniProt Q9NXW9)
inactive: [1] 0.071 | [2] -0.008 | [3] -0.015 | [4] 0.019 | Nexturastat A -0.125 | vemurafenib -0.048 | [5] 0.032 | [6] -0.015 | givinostat -0.05 | barasertib -0.016

BZW1 isoform 3 (UniProt Q7L1Q6)
inactive: [1] 0.064 | [2] -0.014 | [3] 0.036 | [4] 0.038 | Nexturastat A 0.016 | vemurafenib 0.107 | [5] 0.126 | [6] 0.105 | givinostat 0.084 | barasertib 0.06

ATAD1 (UniProt Q8NBU5)
inactive: [1] 0.019 | [2] -0.034 | [3] 0.012 | [4] -0.012 | Nexturastat A -0.305 | vemurafenib 0.076 | [5] 0.022 | [6] 0.045 | givinostat 0.046 | barasertib 0.055

ALDH18A1 (UniProt P54886)
inactive: [1] -0.179 | [2] 0.002 | [3] -0.04 | [4] 0.101 | Nexturastat A 0.035 | vemurafenib 0.068 | [5] 0.057 | [6] -0.137 | givinostat 0.141 | barasertib 0.214

ASNS (UniProt P08243)
inactive: [1] 0.008 | [2] 0.007 | [3] 0.026 | [4] 0.025 | Nexturastat A -0.045 | vemurafenib 0.007 | [5] 0.013 | [6] 0 | givinostat -0.004 | barasertib -0.004

ATOX1 (UniProt O00244)
UniProt O00244, sequence (O00244 whole entry, looked up): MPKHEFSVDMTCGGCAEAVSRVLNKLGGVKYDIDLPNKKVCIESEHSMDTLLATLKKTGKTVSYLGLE
inactive: [1] 0.056 | [2] -0.065 | [3] 0.275 | [4] 0.239 | Nexturastat A -0.037 | vemurafenib 0.054 | [5] 0.372 | [6] 0.28 | givinostat -0.072 | barasertib -0.025

ACIN1 (UniProt Q9UKV3)
inactive: [1] -0.028 | [2] 0.039 | [3] -0.015 | [4] -0.013 | Nexturastat A 0.044 | vemurafenib 0 | [5] 0.014 | [6] 0.023 | givinostat 0.105 | barasertib -0.008

ATF7 isoform 6 (UniProt P17544)
UniProt P17544, sequence (P17544 whole entry, looked up): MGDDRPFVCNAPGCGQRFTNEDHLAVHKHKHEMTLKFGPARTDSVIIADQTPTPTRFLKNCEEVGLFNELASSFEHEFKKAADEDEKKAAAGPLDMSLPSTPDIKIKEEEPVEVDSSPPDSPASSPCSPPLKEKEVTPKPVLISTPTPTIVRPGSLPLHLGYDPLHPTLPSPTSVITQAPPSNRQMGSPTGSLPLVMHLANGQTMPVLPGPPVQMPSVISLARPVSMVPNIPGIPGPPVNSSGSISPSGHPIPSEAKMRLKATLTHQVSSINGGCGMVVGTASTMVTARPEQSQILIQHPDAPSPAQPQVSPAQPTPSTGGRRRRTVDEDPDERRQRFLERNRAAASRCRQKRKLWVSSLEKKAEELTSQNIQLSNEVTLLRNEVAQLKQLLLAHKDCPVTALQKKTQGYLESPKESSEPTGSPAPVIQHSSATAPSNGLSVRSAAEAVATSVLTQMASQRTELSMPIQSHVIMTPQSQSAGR
inactive: [1] 0.465 | [2] -0.163 | [3] -0.155 | [4] -0.085 | Nexturastat A -0.042 | vemurafenib 0.045 | [5] 0.239 | [6] -0.032 | givinostat -0.131 | barasertib -0.033

ATP13A3 (UniProt Q9H7F0)
inactive: [1] 0.027 | [2] 0.031 | [3] -0.068 | [4] 0.012 | Nexturastat A -0.042 | vemurafenib -0.014 | [5] -0.02 | [6] -0.076 | givinostat 0.025 | barasertib -0.001

BRD8 (UniProt Q9H0E9)
UniProt Q9H0E9, sequence (Q9H0E9 whole entry, looked up): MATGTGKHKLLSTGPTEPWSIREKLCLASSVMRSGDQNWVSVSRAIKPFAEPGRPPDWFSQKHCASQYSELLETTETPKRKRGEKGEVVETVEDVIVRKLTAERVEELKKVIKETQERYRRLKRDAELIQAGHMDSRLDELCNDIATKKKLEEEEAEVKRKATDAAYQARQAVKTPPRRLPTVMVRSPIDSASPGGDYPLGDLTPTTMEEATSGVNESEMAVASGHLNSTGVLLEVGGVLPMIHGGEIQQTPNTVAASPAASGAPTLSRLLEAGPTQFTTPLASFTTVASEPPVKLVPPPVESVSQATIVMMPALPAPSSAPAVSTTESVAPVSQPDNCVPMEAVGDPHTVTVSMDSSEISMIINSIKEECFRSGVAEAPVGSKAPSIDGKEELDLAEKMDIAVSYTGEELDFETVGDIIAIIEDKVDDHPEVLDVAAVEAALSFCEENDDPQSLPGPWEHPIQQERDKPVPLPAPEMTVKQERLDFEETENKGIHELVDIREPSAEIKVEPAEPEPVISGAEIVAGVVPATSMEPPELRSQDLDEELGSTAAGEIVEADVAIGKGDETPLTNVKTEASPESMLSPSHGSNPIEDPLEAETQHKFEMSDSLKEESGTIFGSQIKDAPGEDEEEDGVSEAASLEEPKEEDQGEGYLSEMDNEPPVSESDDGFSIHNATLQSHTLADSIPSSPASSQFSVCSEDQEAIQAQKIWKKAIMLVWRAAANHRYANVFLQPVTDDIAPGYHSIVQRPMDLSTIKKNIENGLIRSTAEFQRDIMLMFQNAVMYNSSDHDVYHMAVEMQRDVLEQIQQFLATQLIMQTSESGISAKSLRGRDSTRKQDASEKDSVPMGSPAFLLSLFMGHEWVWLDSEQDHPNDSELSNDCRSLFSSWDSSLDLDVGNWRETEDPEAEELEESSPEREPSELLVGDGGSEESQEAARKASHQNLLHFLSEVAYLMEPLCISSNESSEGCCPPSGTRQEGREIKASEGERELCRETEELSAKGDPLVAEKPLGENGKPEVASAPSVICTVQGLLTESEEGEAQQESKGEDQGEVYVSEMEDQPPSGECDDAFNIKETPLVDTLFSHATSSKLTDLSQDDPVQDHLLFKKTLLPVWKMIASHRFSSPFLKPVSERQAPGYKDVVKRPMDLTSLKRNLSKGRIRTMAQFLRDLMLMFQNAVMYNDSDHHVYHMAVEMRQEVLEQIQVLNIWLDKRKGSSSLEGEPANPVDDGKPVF
inactive: [1] 0.002 | [2] 0.026 | [3] -0.01 | [4] 0.017 | Nexturastat A -0.098 | vemurafenib 0.027 | [5] 0.01 | [6] 0.002 | givinostat -0.153 | barasertib -0.026

ARFRP1 (UniProt Q13795)
UniProt Q13795, sequence (Q13795 whole entry, looked up): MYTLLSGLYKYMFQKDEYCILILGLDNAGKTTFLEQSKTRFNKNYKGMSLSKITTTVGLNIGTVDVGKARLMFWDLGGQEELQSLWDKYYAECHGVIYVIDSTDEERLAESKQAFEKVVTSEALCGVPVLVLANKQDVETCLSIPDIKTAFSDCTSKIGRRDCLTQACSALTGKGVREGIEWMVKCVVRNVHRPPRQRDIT
inactive: [1] 0.138 | [2] 0.003 | [3] 0.082 | [4] 0.069 | Nexturastat A -0.048 | vemurafenib 0.033 | [5] 0 | [6] 0.046 | givinostat 0.012 | barasertib -0.015

ALDH9A1 (UniProt P49189)
inactive: [1] 0.004 | [2] 0.004 | [3] -0.015 | Nexturastat A -0.125 | vemurafenib 0.026 | [5] 0.005 | [6] 0.18 | givinostat 0.058 | barasertib 0.05

BCAP29 isoform 2 (UniProt Q9UHQ4)
inactive: [1] -0.078 | [2] 0.006 | [3] 0.015 | [4] 0.01 | Nexturastat A -0.032 | vemurafenib -0.033 | [5] -0.036 | [6] -0.116 | givinostat -0.075 | barasertib 0.025

ASH2L (UniProt Q9UBL3)
UniProt Q9UBL3, sequence (Q9UBL3 whole entry, looked up): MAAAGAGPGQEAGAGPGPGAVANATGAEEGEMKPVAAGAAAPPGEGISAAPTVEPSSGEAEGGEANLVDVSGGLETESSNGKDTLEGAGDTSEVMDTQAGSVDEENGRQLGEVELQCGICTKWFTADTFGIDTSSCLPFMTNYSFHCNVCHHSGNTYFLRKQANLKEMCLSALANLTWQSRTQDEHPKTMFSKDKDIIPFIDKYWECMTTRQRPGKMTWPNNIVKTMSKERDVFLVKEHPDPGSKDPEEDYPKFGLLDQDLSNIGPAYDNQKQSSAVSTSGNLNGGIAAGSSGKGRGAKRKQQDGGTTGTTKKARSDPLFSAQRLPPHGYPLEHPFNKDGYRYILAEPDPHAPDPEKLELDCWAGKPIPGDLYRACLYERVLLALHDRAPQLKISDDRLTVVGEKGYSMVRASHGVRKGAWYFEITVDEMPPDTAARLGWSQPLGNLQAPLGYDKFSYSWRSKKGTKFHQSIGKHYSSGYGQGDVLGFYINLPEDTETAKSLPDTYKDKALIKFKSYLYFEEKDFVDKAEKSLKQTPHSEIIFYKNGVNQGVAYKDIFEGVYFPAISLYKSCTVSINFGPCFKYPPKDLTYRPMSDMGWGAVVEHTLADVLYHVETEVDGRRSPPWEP
inactive: [1] 0.018 | [2] -0.047 | [3] 0.003 | [4] 0.01 | Nexturastat A -0.003 | vemurafenib 0.057 | [5] 0.071 | [6] -0.022 | givinostat 0.031 | barasertib 0.007
